The structures appear in SMILES notation. The panel holds about 83,000 compounds, 20% with a hit somewhere; the sample as a whole holds those more often.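 Single-concentration screen, 48 h exposure, 96-well plates. Endpoint: percent growth. Below 10 = active.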 Activity calls are given as the source filed them.

One test has as its system 786-0 renal. Briefly: NCI-60 one-dose screen, 48 h (100 = growth as untreated, 0 = no growth, -100 = all killed). As to conditions: 10 µM unless noted.
On to `Cc1ccc(C(=O)NCCCNc2nccc(-n3ccc4cccnc43)n2)cc1`, for which the growth is 93.7% (inactive). Take `N/C(=N\C(N)=N\c1nc2ccccc2s1)c1ccncc1`: the growth is 73.9% (inactive). The same measure, in the same setting: the result for `COC(=O)c1nc(-c2ccccc2)oc1S(=O)(=O)N1CCN(c2cccc(Cl)c2)CC1` reads 57% (inactive); that for `CCCCCCCCC(C)OC(=O)c1nn(C(C)=O)c2ccccc12` (centres undefined), 97.3% (inactive). Same read-out and setting: the result for `Cc1ccc(N2CCN(C(C)C(N)=O)CC2)cc1` (centres undefined) reads 103% (inactive); that for `COc1ccc(S(=O)(=O)NCCCNc2nccc(-c3c(-c4cccc([N+](=O)[O-])c4)nc4sccn34)n2)cc1`, 66.6% (inactive); that for `COc1ccc(-n2c(=S)sc3c(Cl)nc(C)nc32)c(OC)c1`, 75.3% (inactive). Still for that read-out and setting: the result for `N[C@@H]1CCN(C(=O)c2cc3cc(Cl)c(F)c(F)c3[nH]2)C1` reads 86.6% (inactive); that for `C=C[C@@H]1C[C@@H]2Cc3cc(F)ccc3N1O2`, 111% (inactive). With `CCCCN(CCCC)C(=O)CC`, the growth is 102% (inactive). Consider `CC12CCC3C4(C)COC(c5ccco5)OC4CCC3(C)C1CC(C1=CCOC1=O)O2` (centres undefined), for which the growth is 93.4% (inactive). The same measure, in the same setting: the result for `CCCCN(CCCC)C(=N)c1ccnc2ccccc12` reads 115% (inactive). Turning to `C=C1C(=O)O[C@H]2[C@H]1CC/C(Cn1cc(CNC(=O)c3cc4ccccc4[nH]3)nn1)=C\CC[C@@]1(C)O[C@@H]21`, the growth was 66.1% (inactive). Same read-out and setting: the result for `NC(=O)CCCN1C/C(=C\c2ccccc2)C(=O)c2ccccc21` reads 96.6% (inactive); that for `COc1cc(/C=C/C(=O)N2CCN(C(=O)/C=C/c3cc(OC)c(OC)c(OC)c3)CC2)cc(OC)c1OC`, 96.8% (inactive); that for `COc1ccc(Nc2ncccc2C(=O)NCc2cn(Cc3cccc(Oc4ccccc4)c3)nn2)cc1`, 51.3% (inactive).

Consider `c1ccc(-c2nnc(-c3ccccn3)s2)nc1`, for which the growth is 78.9% (inactive). For the compound `C=C1CCC2C(C)(CO)C(O)CCC2(C)C1CC(NCc1ccccc1)C1=CCOC1=O` (centres undefined), the growth was 96.3% (inactive). Still for that read-out and setting: with `CCCCCCCCCCCC(=O)NCCC[N+](C)(C)CC(=O)[O-]` the figure was 93.5% (inactive). The same measure, in the same setting: the result for `CC(C)CSc1nc(NN)c(C#N)c(-c2ccc(F)cc2)n1` reads 85.9% (inactive); that for `O=c1[nH]c(-c2ccccc2)nc(CN2CCCCC2)c1O`, 102% (inactive); that for `Cc1ccc(S(=O)(=O)Nc2c(Br)cc(Br)cc2C(N)=O)cc1`, 101% (inactive). Same read-out and setting: the result for `Nc1nc(-c2ccccc2)c(CCCOc2ccc(NC(=O)CBr)cc2)c(=O)[nH]1` reads 115% (inactive); that for `Nc1cccc(-c2nc3sccn3c2-c2ccnc(NCCNS(=O)(=O)c3ccc(C(F)(F)F)cc3)n2)c1`, 65.5% (inactive). With `Cc1ccc(-c2nc(C#N)c(S(=O)(=O)n3nc(-c4ccccc4)cc3N)o2)cc1`, the growth was 84% (inactive).

The test system of another test is COLO 205 colon. The test is described as above. As to conditions: 10 µM unless noted.
In the case of `C/C=C(\C)C(C(=O)NC1CCCCC1)N(C(=O)C1CCc2cc(F)ccc2O1)c1ccc(Cl)cc1` (centres undefined), the growth was 106% (inactive). The same measure, in the same setting: with `N=C(N)c1ccc(-c2cc(Cl)cc(Cl)c2)cn1` the figure was 19.5% (inactive); with `COc1ccc(-c2cc(-c3ccccc3)nc(SCCCC(=O)NO)n2)cc1OC`, 23.7% (inactive); with `CCC(C)/C(=C\C#N)NCCCN/C(=C/C#N)C(C)CC` (centres undefined), 111% (inactive). The same measure, in the same setting: with `CC1=C(C#N)C(=O)NC(C)C1` (centres undefined) the figure was 108% (inactive); with `COc1cccc(/C=C2\Oc3cc(OCCCN4CCCC4)ccc3C2=O)c1OC`, 105% (inactive); with `COc1cc(C2C3=C(COC3=O)Nc3cc4c(cc32)CCC4)cc2c1OCO2` (centres undefined), -63.1% (active).

Regarding `CCN(CC)c1ccc(/C=C2\Oc3ccc(O)c(I)c3C2=O)cc1`, the growth is 64.3% (inactive). The same measure, in the same setting: the result for `C=C(C)[C@@H]1CC[C@]2(C(=O)O)CC[C@]3(C)[C@H](CC[C@@H]4[C@@]5(C)C[C@@H](CC#Cc6ccc(C(F)(F)F)cc6)[C@H](O)C(C)(C)[C@@H]5CC[C@]43C)[C@@H]12` reads 21.1% (inactive). On the same count and under the same terms, with `COc1ccc2c(c1)[nH]c(=O)c1c3cccc(F)c3cn21` the figure was -20.8% (active); with `CCOC(=O)C1=C(C)NC(C)=C(C(=O)OCC)C1(C)C`, 113% (inactive); with `COc1cccc(/C=C/C(=O)Nc2cc(OC)c3c(c2)OCO3)c1`, 109% (inactive).

In the case of `COc1cccc(-c2nc3sccn3c2-c2ccnc(NCCCNS(=O)(=O)c3ccc(F)cc3)c2)c1`, the growth is 33.1% (inactive). Consider `COc1ccc(S(=O)(=O)Nc2cc(/C=C\c3cc(OC)c(OC)c(OC)c3)cc(OC)c2OC)cc1`, for which the growth is -62.4% (active). Same read-out and setting: with `Cc1ccc(C(=O)NCCCNc2nccc(-n3ccc4cccnc43)n2)cc1` the figure was 103% (inactive); with `N/C(=N\C(N)=N\c1nc2ccccc2s1)c1ccncc1`, 64.3% (inactive); with `COC(=O)c1nc(-c2ccccc2)oc1S(=O)(=O)N1CCN(c2cccc(Cl)c2)CC1`, 82.5% (inactive). On the same count and under the same terms, with `CCCCCCCCC(C)OC(=O)c1nn(C(C)=O)c2ccccc12` (centres undefined) the figure was 111% (inactive); with `Cc1ccc(N2CCN(C(C)C(N)=O)CC2)cc1` (centres undefined), 122% (inactive); with `COc1ccc(S(=O)(=O)NCCCNc2nccc(-c3c(-c4cccc([N+](=O)[O-])c4)nc4sccn34)n2)cc1`, 36.4% (inactive). On the same count and under the same terms, with `COc1ccc(-n2c(=S)sc3c(Cl)nc(C)nc32)c(OC)c1` the figure was 61.1% (inactive); with `N[C@@H]1CCN(C(=O)c2cc3cc(Cl)c(F)c(F)c3[nH]2)C1`, 110% (inactive). Consider `C=C[C@@H]1C[C@@H]2Cc3cc(F)ccc3N1O2`, for which the growth was 123% (inactive).

In the case of `CCCCN(CCCC)C(=O)CC`, the growth is 119% (inactive). As for `CC12CCC3C4(C)COC(c5ccco5)OC4CCC3(C)C1CC(C1=CCOC1=O)O2` (centres undefined), the growth was 110% (inactive). Still for that read-out and setting: the result for `CCCCN(CCCC)C(=N)c1ccnc2ccccc12` reads 125% (inactive); that for `C=C1C(=O)O[C@H]2[C@H]1CC/C(Cn1cc(CNC(=O)c3cc4ccccc4[nH]3)nn1)=C\CC[C@@]1(C)O[C@@H]21`, -34.4% (active); that for `NC(=O)CCCN1C/C(=C\c2ccccc2)C(=O)c2ccccc21`, 105% (inactive). Still for that read-out and setting: the result for `COc1cc(/C=C/C(=O)N2CCN(C(=O)/C=C/c3cc(OC)c(OC)c(OC)c3)CC2)cc(OC)c1OC` reads 109% (inactive); that for `COc1ccc(Nc2ncccc2C(=O)NCc2cn(Cc3cccc(Oc4ccccc4)c3)nn2)cc1`, 43.9% (inactive). On the same count and under the same terms, with `c1ccc(-c2nnc(-c3ccccn3)s2)nc1` the figure was 109% (inactive). With `C=C1CCC2C(C)(CO)C(O)CCC2(C)C1CC(NCc1ccccc1)C1=CCOC1=O` (centres undefined), the growth was 103% (inactive).

Turning to `CCCCCCCCCCCC(=O)NCCC[N+](C)(C)CC(=O)[O-]`, the growth is 88.7% (inactive). Consider `CC(C)CSc1nc(NN)c(C#N)c(-c2ccc(F)cc2)n1`, for which the growth is 97.1% (inactive). On the same count and under the same terms, with `O=c1[nH]c(-c2ccccc2)nc(CN2CCCCC2)c1O` the figure was 113% (inactive); with `Cc1ccc(S(=O)(=O)Nc2c(Br)cc(Br)cc2C(N)=O)cc1`, 103% (inactive); with `Nc1nc(-c2ccccc2)c(CCCOc2ccc(NC(=O)CBr)cc2)c(=O)[nH]1`, 118% (inactive). On the same count and under the same terms, the result for `Nc1cccc(-c2nc3sccn3c2-c2ccnc(NCCNS(=O)(=O)c3ccc(C(F)(F)F)cc3)n2)c1` reads 58.8% (inactive); that for `Cc1ccc(-c2nc(C#N)c(S(=O)(=O)n3nc(-c4ccccc4)cc3N)o2)cc1`, -44.1% (active).

These data come from PubChem BioAssay (NCI).
